This note sets out measurements from the supplement of paper PMC10105736.

A number with no mark means an inactive call.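 Rule for the calls: active = MAPPIT score above the 99th percentile of random reference set scores in the same batch; inactive = at or below it.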

Experiment in all cases: MAPPIT interaction score (arbitrary units); higher = stronger binary interaction signal, active = hit call of the paper
In one test the target is CG13840. As to conditions: MAPPIT configuration: N-N; pair source set: Curagen_low_conf.
A further test concerns the target CG5674. As to conditions: MAPPIT configuration: N-N; pair source set: screen_2.
The next test has as its target Klp98A. The conditions noted are these: MAPPIT configuration: N-N; pair source set: screen_1.
The target in a further test is Rpn13. The conditions noted are these: MAPPIT configuration: N-N; pair source set: screen_2.
The target of another test is CG13494. The conditions noted are these: MAPPIT configuration: N-C; pair source set: screen_3.
A further test addresses CG13843. The conditions noted are these: MAPPIT configuration: N-C; pair source set: screen_3.
The next test addresses Os-C. The conditions noted are these: MAPPIT configuration: N-N; pair source set: RRS.
The target in another test is CG13510. As to conditions: MAPPIT configuration: N-N; pair source set: Lit-BS-16.
The next test has as its target CG13901. As to conditions: MAPPIT configuration: N-N; pair source set: Finley_Y2H.
A further test deals with CG5862. As to conditions: MAPPIT configuration: N-N; pair source set: Curagen_high_conf.
The target of a further test is RpLP1. The conditions noted are these: MAPPIT configuration: N-N; pair source set: Curagen_low_conf.
The target in a further test is CG13069. As to conditions: pair source set: RRS.
A further test concerns the target DCTN1-p150. As to conditions: MAPPIT configuration: N-N; pair source set: Lit-BM-16.
In a further test the target is ctp. As to conditions: pair source set: Lit-BM-16.
In a further test the target is CG13058. As to conditions: pair source set: RRS.
In a further test the target is CG13560. As to conditions: MAPPIT configuration: N-N; pair source set: Finley_Y2H.
The next test deals with CG13476. The conditions noted are these: MAPPIT configuration: N-N; pair source set: Lit-BS-16.
The target of another test is CG9795. As to conditions: MAPPIT configuration: N-N; pair source set: Curagen_high_conf.
In the next test the target is CG1316. The conditions noted are these: MAPPIT configuration: N-N; pair source set: Curagen_high_conf.
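Note: HEK293T cells with Epo stimulation, STAT-responsive firefly luciferase reporter, fold induction versus unstimulated cells divided by the larger fold induction of two negative controls lacking either bait or prey.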

B1: sina (protein)
chain: MSNKINPKRREPTAAAAGAGATGVATNTSTSTGSSSAGNTSSANTSSSSSSSLSSAGGGDAGMSADLTSLFECPVCFDYVLPPILQCSSGHLVCVSCRSKLTCCPTCRGPLANIRNLAMEKVASNVKFPCKHSGYGCTASLVYTEKTEHEETCECRPYLCPCPGASCKWQGPLDLVMQHLMMSHKSITTLQGEDIVFLATDINLPGAVDWVMMQSCFGHHFMLVLEKQEKYDGHQQFFAIVQLIGSRKEAENFVYRLELNGNRRRLTWEAMPRSIHEGVASAIHNSDCLVFDTSIAQLFADNGNLGINVTISLV
Consider B1, for which the MAPPIT interaction score with CG13840 was -0.135; with CG5674, -0.0161; with Klp98A it was 0.0642; with Rpn13, 0.72.

B2: CG5021 (protein)
chain: MASATVRNVPLLDDDTIPFGEEDEMRDPSRAGQKYTHPYVTFFHLFFRGAAILIYMFCGWFSDSFITSFVFVVLFLSADFWTVKNISGRLLVGLRWWNYVDDDGVSHWVFESKNSESYQSRVNKNEQRIFWLGLILCPVFWGLFFLFALFGLKFKWLLLVMIAIALNAANLYGYVKCNYGANKDLNSAATDFVKTQFFKNAVDIMTRPSGAPPPTNVRPTGVV
Take B2: the MAPPIT interaction score with CG13494 was 0.956.

B3: Dpit47 (protein)
chain: MKQMAAQKAWTDEERLELAAQLDAELDAFIDGLEKKRYEEGWPEDRWQEEMDKHPFFMKRAPQPGDDVHPMFEGLQKLKYDPEENTRDELALNYKEDGNFYMKHKKFRMAIYSFTEGIKTKTDNPDVLAVLYNNRSAAHFFIKNYRSSLSDAQRALFYKPDYTKARWRSAQCAYELERFDLCTQMCEELLEVDVDNEVAIALLHKNKMKKLEIERNQRKEAAEAKRRLTRFHRLRDAIEQRAIKFDDQKVGKKDVLSEELLYPKFLPLEDHPVHLDEDGSTLIWPAAFSYPEFLYSDFYQQLPETTTMRDCLATLLTEKLPYDKAHNYRLGNVHVYYENRKVGCVHKVDEEKQLAEIIAEKGFFVSGGALLFYVVHKDSRVEQEFINERRRPMVYS
Turning to B3, the MAPPIT interaction score in the test with CG13843 was 3.75 (active); with Os-C it was 1.52.

B4: Grip75 (protein)
chain: MIHDLLLACRSHNPEQLGIKAFNETTVIDQFIHPCEREIFMDIIKIIKVYQEVEQFTHSSGRKSDTHGELPDSLHGYYLLNLAKGIEMALEEYYAEIGRLEKYCLGNERNSLSYVYNALYAKFPLLVFMRNLITEIHVLNLRGCVLLHNLHQQCEHGDIQLEKAIKIIMKPVKNAFFSSLAHWLLFGVIDDVHSEFFIKFTPTDAVDGSSFSKSATCSLLSAEKNPEDYIWQYEVNMSQLPGFFSIVLAEKVLFVGQTVLVFKMGRNVKVKNKTDPLAAKLAELDSDDIYQLWSGRESEFFKMVVDLSNEDTINVFRLEKVIIDIKNYVSARLSEIAVNEVDLERQMGLIKDFFLLGRGEFYLEFCSQMVGTMETYREERFKNVTRSFELAATVTGITDDLDKFSLICQRSTSEPDDTSDFNFLQGLSLKYEYEWPLNLLFSPTTIERYNNIFRFLLIIRTYQYEIQRVWAKQTWRAKSAKDVPPNNKIITLRNYLMFFLNNMQYYIQVDVLESQFGILMNVIKSRSDFEVIQRAHTVFLANVLSHCFLLNESETQLNVTGSQNRNPIYGTLLKLFGICEKFAHMTQTKDPSDDLEDEVDQLNESFGVQIASLIQLLVDVKSASCLGPLSQLLLRLDFNCWFSASHNTSA
As to B4, the MAPPIT interaction score with CG13510 was 0.427.

B5: Ufl1 (protein)
chain: MGSDWDEIKRLAADFQKAQLTSTLQKLSERNCVEIVTLLLEKQMLEVVFTNDGKEYITPDHLEREIQDELYVNGGRANLVEVSKTLNVDLSRIELLAERISAENQSVHLVLGQLIDEDYISHIAQEINEKLVQRGEVSISELASQFDLPSDFLQHDVVEKHLGKIIKGRQDASNPRVFFTQAYIQRCKAKIRGALAAITRPINVAVILQKIGVQEKIFYSLLDEIAPAGQVTSKQANSQYVPHIYAKTQADWVNSFYKQNSFLEYDAIQKLGISDAKSYIRKQFPNEEFLYLKRVALGARLVELTVVTALNECSATKQYLDLTTILPSNLSEEDIEEVFSTIMAQKHSNPSNFVYLDGIVFSQPYLAQLVQPCQALAESQAKAAIDGGVYQQYIVEKTLAQKGNVSTQELEDEGKVDKRDERRKKASSGKAGGGAQGRETKTKSTKKHQRGKAAAQFDSDDEDDAQQGSRGGGGASKKAVKPLELVKTADIVKLITASLEEEGLEHLSKSIASLYTNQFNQTALARAQELFEATPQTNRRQTHAAIQDRINTLLIDIRLYEKGLKLFPQDTQTQLVKYLLKSLGNEICNELSLYVASECNLTVKNTNLNVDQRNKLAQECEAQYRAALLEQNKALNKSIDDFELATETVLKTCSMIIKKVDKKKDRLLIADHKKKLQKQLLECNEPALLLHLAALILFTTITGSILHASGKFVSAILQHIRGSLNEDQNALLLRYHDLVLQVLQAIPDSNESKLANEHLQTMQNQVVELAQNFSRASISKAD
For the molecule B5, the figures for the MAPPIT interaction score in the test with CG13901, with CG5862 and with RpLP1 were 1.55, -0.395 and -0.273, respectively.

B6: sw (protein)
chain: MDRKAELERKKAKLAALREEKDRRRREKEIKDMEEAAGRIGGGAGIDKDQRKDLDEMLSSLGVAPVSEVLSSLSSVNSMTSDNSNTQTPDASLQATVNGQSGGKKQPLNLSVYNVQATNIPPKETLVYTKQTQTTSTGGGNGDVLSCHSSPLSGYMEDWWRPRKAHATDYYDEYNLNPGLEWEDEFTDDEESSLQNLGNGFTSKLPPGYLTHGLPTVKDVAPAITPLEIKKETEVKKEVNELSEEQKQMIILSENFQRFVVRAGRVIERALSENVDIYTDYIGGGDSEEANDERSHARLSLNRVFYDERWSKNRCITSMDWSTHFPELVVGSYHNNEESPNEPDGVVMVWNTKFKKSTPEDVFHCQSAVMSTCFAKFNPNLILGGTYSGQIVLWDNRVQKRTPIQRTPLSAAAHTHPVYCLQMVGTQNAHNVISISSDGKLCSWSLDMLSQPQDTLELQQRQSKAIAITSMAFPANEINSLVMGSEDGYVYSASRHGLRSGVNEVYERHLGPITGISTHYNQLSPDFGHLFLTSSIDWTIKLWSLKDTKPLYSFEDNSDYVMDVAWSPVHPALFAAVDGSGRLDLWNLNQDTEVPTASIVVAGAPALNRVSWTPSGLHVCIGDEAGKLYVYDVAENLAQPSRDEWSRFNTHLSEIKMNQSDEV
Consider B6, for which the MAPPIT interaction score with CG13069 (MAPPIT configuration: N-C) was -0.364; with CG13069 (MAPPIT configuration: N-N), 0.421; with DCTN1-p150, 1.87; in the test with ctp (MAPPIT configuration: N-C), 1.37; with ctp (MAPPIT configuration: N-N), 1.75.

B7: Fdx2 (protein)
chain: MLVINSCRAASRLALRSLNLRSPIATRTFSTGLALKTKDVVNITFVRANGDKIKTSGKVGDSLLDVVVNNNVDLDGFGACEGTLTCSTCHLIFKTSDFEKLPDKPGDEELDMLDLAYELTDTSRLGCQITLSKDMEGLEVHVPSTINDARAA
B7: the MAPPIT interaction score with CG13058 (MAPPIT configuration: N-C) is 0.365; in the test with CG13058 (MAPPIT configuration: N-N), 0.0953.

B8: Treh (protein)
chain: MFKLPTISLLLVSWSCLVALSQAKTYSLPDLTTDYNNAIPVDEEEAQDPFASCKIYCEGNLLHTIQTAVPKLFADSKTFVDMKLNNSPDKTLEDFNAMMEAKNQTPSSEDLKQFVDKYFSAPGTELEKWTPTDWKENPSFLDLISDPDLKQWGVELNSIWKDLGRKMKDEVSKNPEYYSIIPVPNPVIVPGGRFIEFYYWDSYWIIRGLLYSQMFDTARGMIENFFSIVNRFGFIPNGGRVYYHGRSQPPLLTGMVKSYVDFTNDDKFAIDALDTLEHEFEFFVNNHNVTVKNHSLCVYRDSSSGPRPESYREDVETGEEFPTDEAKELHYSELKAGAESGMDFSSRWFISPTGTNDGNRSALSTTSIVPVDLNAYLYWNAKLIAEFHSKAGNTKKVTEYETKAEKLLLGIQEVLWNEEAGVWLDYDMINQKPRDYYTPTNLSPLWVKAFNISESEKISASVMAYIERNKLDSFPGGVPNTLSYTGEQWDAPNVWAPMQYILVEGLNNLNTPEAKNMSLKWATRWVKTNFAAFSKDRHMYEKYNADEFGVGGGGGEYEVQTGFGWSNGVIIEWLSKHGRDISIGSGCGCLAGEKRQ
Consider B8, for which, in the test with CG13560, the MAPPIT interaction score was -0.19.

B9: Nin (protein)
chain: MEVSADPYEQKLYQMFRSCETQCGLLDEKSLLKLCSLLELRDQGSALIASLGGSHQLGVSFGQFKEALLNFLGSEFDGNTSSGFIERSLVITDEPLNNTYIESPPESSDREVSPKLVVGTKKYGRRSRPQQGIYELSVTDSDNTDEDQLQQQQNQRSLNGCDELGVQVQRSSSQSDLPGSRRLRSVHTSGSKLKRCASLPARRKMNSNTTGATTSPTAAAKLKQLSIQSQAQHSSSVESLDTVTPQQLETISVHSIMEAWELASIPNTRNLLHVLGFDEEEEVNLQQLTKALEEELRGIDGDHEQSNMLRALAALQATELGNYRLAYRQQHEENLKLRADNKAANQRVALLAVEVDERHASLEDNSKKQVQQLEQRHASMVREITLRMTNDRDHWTSMTGKLEAQLKSLEQEEIRLRTELELVRTENTELESEQQKAHIQITELLEQNIKLNQELAQTSSSIGGTPEHSPLRPRRHSEDKEEEMLQLMEKLAALQMENAQLRDKTDELTIEIESLNVELIRSKTKAKKQEKQEKQEDQESAATATKRRGDSPSKTHLTEESPRLGKQRKCTEGEQSDASNSGDWLALNSELQRSQSQDEELTSLRQRVAELEEELKAAKEGRSLTPESRSKELETSLEQMQRAYEDCEDYWQTKLSEERQLFEKERQIYEDEQHESDKKFTELMEKVREYEEQFSKDGRLSPIDERDMLEQQYSELEAEAAQLRSSSIQMLEEKAQEISSLQSEIEDLRQRLGESVEILTGACELTSESVAQLSAEAGKSPASSPISYLWLQSTIQEPAKSLADSKDEATASAIELLGGSPSHKTASRNNLTTSETSIFSTTPFESSQSGPSPTNSGNSNAYGANPGPAPISKPKRSQSPQQAAASEGEIADCETSSTASGKSFESNSKTSCLSHEKCSSPSALKEELKRLKFFELSLKEQIKDLSLQRDGLVMELQQLQEARPVLEKAYARTTHPTLQQRLNQLELRNRHLQNVIKQQQHYTESLMQQSWRQHQVELNDLHSRIETQGVLLADQTQRLQSADILVKDLYVENSHLTATVQRLEQQRARVNLIHQQQQQQRLVGGGLPGMP
As to B9, the MAPPIT interaction score with CG13476 is 0.125; with CG9795, 4.19 (active).

B10: poly (protein)
chain: MATSVLLACGLNEQKLPGFVHISEESNVDASFLISCVLGQRLRISNAGTLLVCLQHHYQHYFNAGMRLGYNTNIFQGKTLGVIDVLSDMAGEGLASKWLTNTEGQTLTDQLVEDIRAQVERNYASRNSYTVLIDNLSILFNLGASKLQVQQFCQDLAALGKEREKLTVITKLSNSDIYQLTDNNVAKLGQVRIQVLRLKSGVFREVDGKLLIERVLDEGNYACEETRKEVLYKVNDRNVKVFAPGEIGVKV
B10: in the test with CG1316, the MAPPIT interaction score was 0.569.
